# According to PubChem BioAssay AID624111 (Johns Hopkins Ion Channel Center, 2012):
# The campaign covered roughly 4,000 compounds. About 60 (2%) were called active.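 Rule for the calls: active = duplicate-averaged calcium fluorescence ratio at least three times the standard deviation of buffer wells, a nonspecific response in parental cells; inactive = the rest.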 The sample as a whole holds a higher share of actives than the screen did.
# Test: calcium flux effects in cells lacking MrgX1 – parental HEK293 cells, Fluo-4 calcium flux, counter-screen for MrgX1 antagonist project, confirmation (AID 624111)
# Settings: parental HEK293, Fluo-4 calcium fluorescence, FDSS; at 10 µM
row,Structure (SMILES),fluorescence ratio F(max-min)/F0
1,COc1ccccc1N(CC(=O)N1CCCCC1)S(=O)(=O)c1ccccc1,inactive
2,COc1cc(CCC(=O)Nc2ccncc2Cl)cc(OC)c1OC,inactive
3,CN(CC(=O)Nc1ccccc1Cl)C(=O)COc1cccc2c1OC(C)(C)C2,inactive
4,CCN(c1cccc(C)c1)S(=O)(=O)c1ccc(-c2coc(C)n2)cc1,inactive
5,COc1ccc(S(=O)(=O)N2CCOCC2)c(C)c1C,inactive
6,CCOc1ccc(C2=CC(c3ccccc3)n3ncnc3N2)cc1 (stereo unspecified),inactive
7,N=C(N)SCc1cccc2ccccc12,inactive
8,COc1ccccc1Oc1nc(-c2cccnc2)nc2ccccc12,inactive
9,O=C(COC(=O)C1CCN(S(=O)(=O)c2ccc3c(c2)OCCO3)CC1)Nc1ccccc1OC(F)F,inactive
10,Cc1nonc1C1CCCN1Cc1nc(-c2ccc(F)cc2F)oc1C (stereo unspecified),inactive
11,Cc1cc2oc3ccc(NCCC4CCCN4C)cc3c(=O)c2cc1C (stereo unspecified),inactive
12,CC(C)(C)Nc1c(-c2cccs2)nc2ccccn12,inactive
13,O=C(c1cccs1)C1C(c2ccc(Br)cc2)NC(=S)NC1(O)C(F)(F)F (stereo unspecified),inactive
14,COC(=O)Cn1c(O)c(N=NC(=O)OC)c2ccccc21,inactive
15,COc1cc2c(cc1O)C(SC)=NC(C)(C)C2,inactive
16,FC(F)Oc1ccc(NC(=S)NCc2ccco2)cc1Cl,inactive
17,O=C1C(Cc2ccc(O)cc2)NC(=S)N1Cc1ccccc1 (stereo unspecified),inactive
18,CN(C)CCn1c(=S)[nH]c2ccc(Cl)cc2c1=O,inactive
19,COCCCNC(=O)C1CCN(c2ccc(N3CCOCC3)nn2)CC1,inactive

row,Structure (SMILES),fluorescence ratio F(max-min)/F0
1,C=CCSc1nc(Cc2ccc(Cl)cc2)nc2ccccc12,inactive
2,COCC(C)NC(=O)c1ccc(Cl)c(Cl)c1 (stereo unspecified),inactive
3,Cc1c(C(=O)N2CCN(c3ccc(F)cc3)CC2)oc2c1C(=O)CCC2,inactive
4,Fc1cccc(Cl)c1COc1ccc(-c2nnco2)cc1,inactive
5,NC(=O)c1c(Nc2nc3c(F)cccc3s2)sc2c1CCCC2,inactive
6,O=C(Nc1ccccc1Cl)N1CCN(c2ccc3nncn3n2)CC1,inactive
7,O=C(O)CSC(NC(=O)c1cccnc1)(C(F)(F)F)C(F)(F)F,inactive
8,COCCNC(=O)C1CCN(S(=O)(=O)c2ccc3c(c2)OCCO3)CC1,inactive
9,Cc1nc(C)c(-c2csc(NCCc3ccccc3)n2)s1,inactive
10,O=C(CSc1nncn1-c1cccnc1)N1CCOCC1,inactive
11,Cc1c(C(=O)N2CCCc3ccccc32)sc2nc(-c3ccccc3)cn12,inactive
12,Cc1ccc(N/C(N)=N/c2nc(C(F)(F)F)cc(C(F)(F)F)n2)cc1,inactive
13,C=CCNC(=O)c1cc(-c2ccccc2O)on1,inactive
14,CC(C)(C)n1c(=O)[nH]c2c(c1=O)CCC2,inactive
15,CCOC(=O)CNC(=O)CSc1nc2cccnc2n1CC,inactive
16,COc1ccc(C(=O)NNC(=S)NC(=O)c2ccccc2)cc1,inactive
17,COC(=O)c1ccc(COC(=O)C2CCN(S(=O)(=O)c3c(Cl)cccc3Cl)CC2)o1,inactive
18,CCNC(=O)c1c(O)c2cccc3c2n(c1=O)CC3,inactive
19,CCOC(=O)c1c(NC(=O)CSc2cn(CC)c3ccccc23)sc2c1CCC2,inactive

row,Structure (SMILES),fluorescence ratio F(max-min)/F0
1,Cc1ccc(S(=O)(=O)N(C)c2nc3ccccc3n3c(C(C)C)nnc23)cc1,inactive
2,CCN(CC)c1ccc2oc(=O)c(C)nc2c1,0.549 (active)
3,Cc1ccc2nc(Nc3ccccc3)cc(C)c2c1,inactive
4,Brc1ccccc1C1Nc2cccc3cccc(c23)N1,inactive
5,O=C(CSc1c2c(nc3ccc(Cl)cc13)CCCC2)NCc1ccco1,inactive
6,O=C1Cc2ccccc2Sc2ccc(Cl)cc21,inactive
7,Nc1cc(OC(=O)c2ccccc2Br)nn1S(=O)(=O)c1ccccc1,inactive
8,Cc1nn(-c2ccccc2)c(C)c1NC(=O)COc1ccc(Cl)cc1Cl,inactive
9,CCOC(=O)N1CCN(C(=O)COCc2cc(-c3ccc4c(c3)OCO4)on2)CC1,inactive
10,CCOC(=O)C1=C(O)/C(=C/c2cc(C)n(-c3ccccc3)c2C)N=C1C,inactive
11,COc1ccc(-n2c(SCC(=O)NCc3ccco3)nnc2-c2c[nH]c3ccccc23)cc1,inactive
12,CCOC1CCCCC1NS(=O)(=O)c1ccc(Cl)cc1 (stereo unspecified),inactive
13,CCOc1ccccc1C1CC(c2ccc(Cl)cc2)Nc2nc(N)nn21 (stereo unspecified),inactive
14,Clc1ccc(-c2nc3ccccn3c2CN2CCSCC2)cc1,inactive
15,CCS(=O)(=O)c1ccc2c(c1)N(S(=O)(=O)c1ccccc1)CC(C(=O)O)O2 (stereo unspecified),inactive
16,COc1cc(C(F)(F)F)nc2c(Br)c(C(C)(C)C)nn12,inactive
17,CCC(C)c1ccccc1N1CC(C(=O)N2CCN(S(=O)(=O)c3ccc(F)cc3)CC2)CC1=O (stereo unspecified),inactive
18,CC(Oc1ccc(F)cc1)C(=O)Nc1ccccc1C(=O)NC1CC1 (stereo unspecified),inactive
